Results published in PubChem BioAssay AID588466 (NMMLSC, 2011).
“And” between values parts separate entries of the source, which are not always exact repeats. Identical values can stand only once. Among all 2,100 compounds or so, about 30 (1%) were called active.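 How the source made its calls: active means compounds whose mean binding response over two repeats is below 75% of the DMSO control; inactive means the rest.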 Only a sample is shown.

The molecules below were run against Desmoglein-3 (Homo sapiens) (UniProt P32926) (assay: inhibitors of anti-DSG3 scFv binding to DSG3, confirmation, biochemical, cherry pick 1, bead-based, flow cytometry (AID 588466;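 further: 100% = 2% DMSO vehicle and 0% = excess soluble DSG3 blocking control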)). Settings: Protein G beads with DSG3, scFv-GFP binding, at 10 µM, stronger effect = lower value.
Desmoglein-3 (Homo sapiens), sequence (P32926 whole entry, looked up): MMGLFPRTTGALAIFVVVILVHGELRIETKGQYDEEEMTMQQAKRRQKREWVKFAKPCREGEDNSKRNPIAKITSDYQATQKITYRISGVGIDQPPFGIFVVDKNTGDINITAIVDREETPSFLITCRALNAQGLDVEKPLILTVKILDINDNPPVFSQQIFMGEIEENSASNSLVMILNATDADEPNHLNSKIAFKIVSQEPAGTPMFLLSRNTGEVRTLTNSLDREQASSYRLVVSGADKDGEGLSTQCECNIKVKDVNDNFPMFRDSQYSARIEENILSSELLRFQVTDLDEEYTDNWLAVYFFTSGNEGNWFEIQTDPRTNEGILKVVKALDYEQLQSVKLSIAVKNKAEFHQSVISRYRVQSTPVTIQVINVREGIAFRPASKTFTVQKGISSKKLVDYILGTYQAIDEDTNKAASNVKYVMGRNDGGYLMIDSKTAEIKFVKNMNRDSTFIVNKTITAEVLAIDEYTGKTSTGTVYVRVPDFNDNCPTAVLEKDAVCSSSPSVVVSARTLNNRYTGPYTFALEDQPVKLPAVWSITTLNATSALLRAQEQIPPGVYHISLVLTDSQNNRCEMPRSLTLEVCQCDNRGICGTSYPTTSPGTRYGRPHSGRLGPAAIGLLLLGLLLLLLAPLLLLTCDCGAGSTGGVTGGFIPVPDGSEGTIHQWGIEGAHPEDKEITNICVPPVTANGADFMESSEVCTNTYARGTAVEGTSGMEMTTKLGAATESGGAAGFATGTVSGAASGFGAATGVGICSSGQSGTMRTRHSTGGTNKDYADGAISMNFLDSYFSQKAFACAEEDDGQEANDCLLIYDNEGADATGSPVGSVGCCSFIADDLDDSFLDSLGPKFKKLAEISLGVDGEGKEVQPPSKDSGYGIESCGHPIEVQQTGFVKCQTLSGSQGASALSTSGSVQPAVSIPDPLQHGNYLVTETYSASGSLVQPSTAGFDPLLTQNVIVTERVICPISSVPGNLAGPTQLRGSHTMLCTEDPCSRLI

SMILES | binding response (% of DMSO)
CC(=O)c1ccc(NC(=O)Cn2cnc(S(=O)(=O)N3CCc4ccccc43)c2)cc1 | 94.8% (inactive)
O=C(NCCCN1CCOCC1)c1cc2nc(-c3ccco3)cc(C(F)(F)F)n2n1 | 101% (inactive)
CN(c1ccccc1)S(=O)(=O)c1cccc(NC(=O)C2=NNC(=O)CC2)c1 | 98.4% (inactive)
COc1ccc(NC(=O)c2cc(-c3ccco3)nc3ccccc23)cc1 | 74.5% (inactive)
CCn1nc(C(=O)OCc2c(C)noc2C)c2ccccc2c1=O | 104% (inactive)
Cc1ccc(NC(=O)CN2C(=O)NC(Cc3c[nH]c4ccccc34)C2=O)cc1S(=O)(=O)N1CCCCC1 (configuration not stated) | 102% (inactive)
Fc1ccc2nc(C3CCCCN3Cc3nc(CC4CC4)no3)[nH]c2c1 (configuration not stated) | 102% (inactive)
CCOc1ccc(NC(=O)c2nc(SCC)ncc2Cl)cc1 | 101% (inactive)
Cc1ccc(NC(=O)COc2ccc3c(c2)OCO3)c(C)c1 | 103% (inactive)
CCn1cc(C(=O)NCc2cccnc2)c(=O)c2cc(F)c(N3CCN(C(=O)c4ccco4)CC3)cc21 | 105% (inactive)
COc1ccc(CC(=O)OCC(=O)NCc2ccc3c(c2)OCO3)cc1OC | 99.5% (inactive)
CC(C)Oc1ccc(C(=O)Nc2ccc(NC(=O)c3ccco3)c(Cl)c2)cc1 | 100% (inactive)
Cc1ccc(/C=N/N2CCN(c3ccc(Cl)cc3)CC2)o1 | 101% (inactive)
Nc1cccc(C(=O)c2ccccc2C(=O)O)c1 | 98.2% (inactive)
CC1=C(C(N)=O)C(c2cccnc2)n2nc(SCc3ccccc3Cl)nc2N1 (configuration not stated) | 103% (inactive)
COc1cccc(C(=O)Nc2cc(-c3cn4cccnc4n3)ccc2C)c1 | 102% (inactive)
CSCC[C@H](NC(=O)C1CCN(S(=O)(=O)c2ccc(C)cc2)CC1)C(=O)NCc1ccco1 | 106% (inactive)
COc1cccc(C(=O)NCc2ccc3c(c2)cc(C)n3C)c1 | 109% (inactive)
CN(CCC1CCOCC1)C(=O)C1CCC(=O)N(CCc2ccccc2)C1 (configuration not stated) | 101% (inactive)

SMILES | binding response (% of DMSO)
CCN(CC(=O)Nc1ccc(S(=O)(=O)N2CCCCC2)cc1)Cc1ccccc1 | 98% (inactive)
O=C(Nc1nc(-c2ccccc2)c(-c2ccccc2)s1)c1ccc(S(=O)(=O)N2CCCCC2)cc1 | 96.3% (inactive)
Cc1ccccc1NC(=O)Nc1nc2ccc(S(C)(=O)=O)cc2s1 | 89.9% (inactive)
COc1ccc(OC)c(NS(=O)(=O)c2ccc(-c3coc(C)n3)cc2)c1 | 97.3% (inactive)
COc1ccc(CNC(=O)C(C)n2nc(C)c3c(C)n(-c4ccccc4)nc3c2=O)c(OC)c1 (configuration not stated) | 95.7% (inactive)
Clc1ccc(-[n+]2c(-c3cccc(Br)c3)[nH]c3nc4ccccc4nc32)cc1 | 90.4% (inactive)
COc1ccc(CN(CCN(C)C)Cc2ccccc2)c(OC)c1 | 101% (inactive)
CC(=O)C1=C(O)CC(c2ccccc2)CC1=NCCc1c(C)[nH]c2ccc(C)cc12 (configuration not stated) | 96.5% (inactive)
CC(=O)c1cc2c(cc1NC(=O)c1ccc(Cl)cc1)OCCO2 | 87.5% (inactive)
CCOC(=O)c1cccc(NC(=O)c2ccc3c(c2)C(=O)N(CC2CCCO2)C3=O)c1 (configuration not stated) | 103% (inactive)
COc1ccc(S(=O)(=O)N2CCN(CC(=O)Nc3cc(Cl)ccc3Cl)CC2)cc1 | 95% (inactive)
Cc1nc(SCc2nc3c([N+](=O)[O-])cccc3[nH]2)c2oc3ccccc3c2n1 | 108% (inactive)
CN(Cc1cc2ccccc2[nH]c1=O)S(C)(=O)=O | 100% (inactive)
Cc1ccc(-n2nc3c(c2NC(=O)c2ccc(Br)o2)CSC3)c(C)c1 | 95.6% (inactive)
C=CCN1C2CCCC1CC(NC(=O)Nc1cccc(C(C)=O)c1)C2 (configuration not stated) | 104% (inactive)
O=S(=O)(NCCOc1ccccc1F)c1ccc(Cl)cc1F | 102% (inactive)
COc1ccc(NC(=O)c2cc(-c3ccc(C)o3)nc3ccccc23)cc1OC | 103% (inactive)
Nc1nc(SCc2nnc(SCC(=O)O)n2-c2ccccc2)nc2sc3c(c12)CCCC3 | 106% (inactive)
CC(C)CNC(=O)c1ccccc1NC(=O)CN(c1ccccc1)S(=O)(=O)N(C)C | 102% (inactive)

SMILES | binding response (% of DMSO)
CCc1nnc(NC(=O)CCC(=O)NCc2ccccc2Cl)s1 | 97.5% (inactive)
O=C(c1cc(S(=O)(=O)N2CCOCC2)ccc1F)N1CCCc2ccccc21 | 104% (inactive)
COc1ccc(-c2nc(C#N)c(NCc3ccccc3Cl)o2)cc1 | 89.4% (inactive)
CCc1ccc(Cn2nnc(C(=O)Nc3ccc(OC)cc3OC)c2N)cc1 | 96.2% (inactive)
O=C(CSc1n[nH]c(-c2ccco2)n1)Nc1ccccc1Cl | 101% (inactive)
CCCCCC(=O)N1C[C@@H](O)[C@H](n2cc(-c3ccc(F)cc3)nn2)C[C@@H]1c1ccc(OC)cc1 | 99.7% (inactive)
CCc1nnc(NC(=O)CCN(c2ccc(C)cc2)S(=O)(=O)c2ccccc2)s1 | 103% (inactive)
CN(C)c1nc(N)ncc1-c1ccc(Oc2ccccc2)cc1 | 83.8% (inactive)
NC(=O)CC(NC(=O)Cc1cccc2ccccc12)c1ccc(NCCOc2ccccc2)c([N+](=O)[O-])c1 (configuration not stated) | 104% (inactive)
O=C(CSc1nnc(CNC(=O)c2ccc(F)cc2)o1)Nc1nccs1 | 99.5% (inactive)
CSc1nc(C2CC2)cc(-c2cccs2)c1C#N | 94.5% (inactive)
CNC(=O)CN1C(=O)NC(c2ccccc2)(c2ccccc2)C1=O | 100% (inactive)
O=C(CN1CCN(S(=O)(=O)c2ccccc2)CC1)Nc1cccc(C(F)(F)F)c1 | 110% (inactive)
Cc1nc(N)sc1-c1csc(Nc2ncccn2)n1 | 95.9% (inactive)
COc1ccc(CNC(=O)c2ccc(Cl)c(NC3=NC4CS(=O)(=O)CC4S3)c2)cc1 (configuration not stated) | 104% (inactive)
Cc1ccc(Cn2cnc3c(nnn3Cc3ccc(Cl)cc3)c2=O)cc1 | 90% (inactive) and 97.5% (inactive)
CCOc1cccc(C(=O)Nc2ccc(N3CCN(S(C)(=O)=O)CC3)cc2)c1 | 90.8% (inactive)
COc1cccc(-c2nc(NCc3ccco3)c3ccccc3n2)c1O | 89.5% (inactive)
CCOC(=O)CSc1nnc(-c2ccccc2NC(=O)c2ccccc2)o1 | 95% (inactive)
